Inconclusive results are not listed. Where a call stands in place of a potency, no number is given. Active and inactive are the calls of the source. Calls follow the shape of the dose curve; as a rule, active = well fitted curve in the direction sought with a large enough effect; inconclusive = small, poorly fitted or top-dose-only effect, or another doubt; inactive = no such curve, though single readings can be large; an effect the other way counts as inactive or inconclusive.
What was measured:
[1] = target: Cytochrome P450 3A7 (Homo sapiens) (UniProt P24462); assay: Cytochrome P450 family 3 subfamily A member 7 (CYP3A7) small molecule antagonists: luciferase biochemical qHTS assay (AID 1963596); also: nearly all actives have a fitted effect of over 40% in size
Chain of Cytochrome P450 3A7 (Homo sapiens) (P24462 whole entry, looked up): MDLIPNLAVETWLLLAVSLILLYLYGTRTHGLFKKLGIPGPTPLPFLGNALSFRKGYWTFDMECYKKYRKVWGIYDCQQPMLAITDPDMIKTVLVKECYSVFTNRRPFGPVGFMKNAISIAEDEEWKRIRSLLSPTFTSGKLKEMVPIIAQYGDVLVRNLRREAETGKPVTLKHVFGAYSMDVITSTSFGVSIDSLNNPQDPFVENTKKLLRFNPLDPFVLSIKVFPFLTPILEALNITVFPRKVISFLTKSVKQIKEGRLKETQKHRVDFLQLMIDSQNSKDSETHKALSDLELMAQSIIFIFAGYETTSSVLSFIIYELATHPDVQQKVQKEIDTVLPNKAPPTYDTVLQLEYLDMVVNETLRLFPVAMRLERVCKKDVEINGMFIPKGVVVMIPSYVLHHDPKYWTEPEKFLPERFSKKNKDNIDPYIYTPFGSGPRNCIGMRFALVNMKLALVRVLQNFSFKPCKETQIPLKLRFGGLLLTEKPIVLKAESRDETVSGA
Summary of the method: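 P450-Glo luminescent assay: CYP3A7 enzyme converts a proluciferin substrate to luciferin, detected by luciferase reagent; light proportional to activity. Compounds in DMSO preincubated 10 min with enzyme-substrate mix at room temperature, then NADPH regeneration added for 1 h.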

[2] = Viability qHTS for spleen associated tyrosine kinase inhibitor (SYKi) naive MV4-11 cells (AID 1963823); also: nearly all actives have a fitted effect of over 40% in size; also: potency is read from the fitted curve at half-maximal effect
Summary of the method: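 qHTS, SYK inhibitor-naive MV4-11; 500 cells/well; 72 hr compound exposure, 37 C; CellTiter-Glo added, 10 min RT; luminescence read.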

[3] = Viability qHTS for spleen associated tyrosine kinase inhibitor (SYKi) drug resistant MV4-11 cells (AID 1963824); also: nearly all actives have a fitted effect of over 35% in size; also: potency is read from the fitted curve at half-maximal effect
Summary of the method: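 CellTiter-Glo luminescence, read 10 min after reagent addition, reports viability after a 72 hr compound exposure. Cells are an MV4-11 line made resistant to SYK inhibition, seeded at 500 per well onto compound-containing plates.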

SMILES | Potency [1] | Potency [2] | Potency [3]
CNC(C)C(=O)NC(C(=O)N1CCCC1C(=O)Nc1cccc2ncccc12)C(C)C (stereo unspecified) | inactive | inactive | 11.6 µM (active)
COC(=O)c1cc(Br)cnc1N1CCC(NC2CCCCC2)C(O)C1 (stereo unspecified) | inactive | inactive | inactive
CC(=O)SCC(=O)c1ccc(NS(=O)(=O)c2ccc(OCCCN(C)C)cc2)nc1 | inactive | 2.59 µM (active) | 2.91 µM (active)
N#Cc1cc(CN2CCC(Nc3ncnc4sc(Cl)cc34)CC2)ccc1F | inactive | 9.2 µM (active) | 13 µM (active)
CN1CCN(C(=O)CN[C@@H]2C[C@H]2c2ccc(OCc3ccccc3)cc2)CC1 | inactive | 25.9 µM (active) | 25.9 µM (active)
COc1ccc(C2(CNC(=O)c3ccc(NC(=O)c4ccco4)cc3)CCOCC2)cc1 | inactive | inactive | inactive
CC1(C)CC(NC(=O)C(=O)Nc2ccc(Br)cc2)CC(C)(C)N1 | inactive | 3.26 µM (active) | 2.59 µM (active)
CCC(C)C(N)C(=O)NCCN1CCOCC1 (stereo unspecified) | inactive | inactive | inactive
O=C1N=C(N2CCOCC2)CN1c1ccc(Cl)cc1 | inactive | inactive | inactive
COc1ccc(CCO[C@@H]2CCCC[C@H]2N2CC[C@@H](O)C2)cc1OC | inactive | inactive | inactive
O=S(=O)(c1ccc(Cl)cc1)N1CCN(c2ccnc3cc(Cl)ccc23)CC1 | inactive | 16.4 µM (active) | 16.4 µM (active)
CC1(C)Oc2ncnc(N)c2N=C1c1ccc(C2CCC(CC(=O)O)CC2)cc1 (stereo unspecified) | inactive | inactive | inactive

From PubChem BioAssay (NCATS)
